Test results: PubChem BioAssay (NCATS)
Results filed as inconclusive are left out. Calls of active or inactive are those of the source. The call rests on the fitted dose curve; in most records, active means well fitted curve in the direction sought with a large enough effect; inconclusive means small, poorly fitted or top-dose-only effect, or another doubt; inactive means no such curve, though single readings can be large; an effect the other way counts as inactive or inconclusive.

Experiments:
[1] = Cellular Toxicity (caspase-3) N2a (AID 665); conditions: N2a cells, luminescence, normalized: DMSO 0%, 10 µM staurosporine 100%; series mostly up to 92.2 µM;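 further: compound exposure lasted 16 h at 37 °C before readout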
In short: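 N2a cells, 1500/well, 5 h settle at 37 °C; cpd 16 h, 37 °C; Caspase-Glo 3/7, 1 h RT; luminescence. Norm: DMSO = 0, 10 uM staurosporine = 100%. AC50, Hill fit.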

[2] = Cellular Toxicity (caspase-3) NIH 3T3 (AID 666); conditions: NIH 3T3 caspase-3 activation, apoptosis/toxicity, 0% DMSO, 100% is 100 µM tamoxifen; series mostly up to 92.2 µM;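 further: caspase signal read after 16 h compound exposure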
In short: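 Luminescence from aminoluciferin released by caspase-3/7 cleavage of a peptide substrate served as read-out. Mouse fibroblast NIH 3T3 cells were exposed to compounds over a concentration range for 16 hours, and AC50 values came from standard Hill modelling.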

[3] = Cellular Toxicity (caspase-3) Renal Proximal Tubule (AID 667); conditions: renal proximal tubule cells, primary cells freshly taken from rat, solvent-only wells 0%, staurosporine 100%; series mostly up to 91.7 µM;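 further: cells exposed to compound for 16 hours at 37 °C before detection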
In short: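 AC50 derived by standard Hill fit of concentration-response data, normalized between DMSO basal and 10 uM staurosporine as 100% stimulation. Cells: primary rat kidney proximal tubule, 16 h treatment at 37 °C.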

[4] = MultiTox-Fluor Cytotoxicity Assay - LYMP1-001 - Dead Cells (AID 946); conditions: LYMP1-001 lymphoblastoid cells, dead-cell protease fluorescence; series mostly up to 92.2 µM
In short: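 AC50 from Hill fit of concentration-response; data normalized to DMSO (basal) and 15 uM tetraoctylammonium bromide (100%). LYMP1-001 lymphoblastoid cells, 2500/well, 16 hr compound at 37 C; dead-cell protease fluorescence, Ex/Em 485/520.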

[5] = MultiTox-Fluor Cytotoxicity Assay - LYMP1-001 - Live Cells (AID 947); conditions: LYMP1-001 lymphoblastoid cells, live-cell protease fluorescence viability; series mostly up to 92.2 µM
[6] = Cell Viability - LYMP1-002 - Assay at 16 hr (AID 948); conditions: LYMP1-002 lymphoblastoid cell viability; series mostly up to 92.2 µM
In short: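 Seed 2500 LYMP1-002 cells per well in complete medium and hold 5 hr at 37 C. Add compound across a concentration series and incubate 16 hr at 37 C. Add CellTiter-Glo, wait 30 min at room temperature, read luminescence.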

[7] = MultiTox-Fluor Cytotoxicity Assay - LYMP1-002 - Live Cells (AID 955); conditions: LYMP1-002 lymphoblastoid live-cell protease fluorescence viability; series mostly up to 46.1 µM
In short: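 Read-out is live-cell protease activity (cell-permeant GF-AFC substrate, fluorescence Ex/Em=405/510), where a decrease indicates acute toxicity. Human lymphoblastoid cells were treated 16 hours at 37 C in a concentration series, and AC50 values came from standard Hill modelling.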

[8] = MultiTox-Fluor Cytotoxicity Assay - LYMP1-002 - Dead Cells (AID 960); conditions: LYMP1-002 lymphoblastoid cells, dead-cell protease fluorescence; series mostly up to 46.1 µM;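 further: cells exposed to compound for 16 h at 37 °C; nearly all actives have a fitted effect of over 60% in size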
In short: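 LYMP1-002 cells 2500/well; 5 hr 37 C pre-incubation; compound 16 hr 37 C; MultiTox-Fluor reagent 60 min RT; dead-cell fluor Ex/Em 485/520. Norm. to DMSO (0%) vs 15 uM tetraoctylammonium bromide (100%); Hill AC50.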

[9] = MultiTox-Fluor Cytotoxicity Assay - LYMP1-003 - Dead Cells (AID 961); conditions: LYMP1-003 lymphoblastoid cells, dead-cell protease fluorescence; series mostly up to 92.2 µM;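 further: cells exposed to compound for 16 h at 37 °C; nearly all actives have a fitted effect of over 70% in size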
In short: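 Human lymphoblastoid LYMP1-003 cells (2500/well) were treated with compounds for 16 hr at 37 C in complete medium. Dead-cell protease release was read by bis-AAF-R110 fluorescence (Ex/Em 485/520). AC50 came from Hill fits, normalized to DMSO and 15 uM tetraoctylammonium bromide.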

[10] = MultiTox-Fluor Cytotoxicity Assay - LYMP1-003 - Live Cells (AID 962); conditions: LYMP1-003 lymphoblastoid cells, MultiTox-Fluor live-cell protease fluorescence; series mostly up to 92.2 µM;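 further: cells exposed to compound for 16 hours at 37 °C; cytotoxic hits lower the live-cell protease signal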
In short: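 qHTS, 1536-well; 2500 cells/well LYMP1-003; 5 hr 37 C settle; cpd 16 hr 37 C; MultiTox-Fluor reagent 60 min RT; live-cell protease fluor. 405/510; Hill-fit AC50; tetraoctylammonium bromide pos. ctrl.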

[11] = Cell Viability - LYMP1-003 - Assay at 24 hr (AID 963); conditions: LYMP1-003 lymphoblastoid cell viability; series mostly up to 92.2 µM
In short: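 Cells seeded at 2500/well, 5 hr at 37 C; compounds added; 24 hr at 37 C; CellTiter-Glo added, 30 min room temperature; luminescence read. Decrease in ATP taken as cytotoxicity, AC50 from Hill modelling.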

[12] = Cell Viability - LYMP1-003 - Assay at 40 hr (AID 964); conditions: LYMP1-003 lymphoblastoid viability; series mostly up to 92.2 µM; further: nearly all actives have a fitted effect of over 60% in size
In short: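 Cells were seeded at 2500 per well and incubated 5 hr at 37 C. Compounds were added across a concentration series and left 40 hr at 37 C. CellTiter-Glo was added for 30 min at room temperature before luminescence reading.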

[13] = Cell Viability - LYMP2-003 (AID 965); conditions: LYMP2-003 lymphoblastoid cell viability; series mostly up to 92.2 µM;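 further: cells exposed to compounds for 24 h before reading; nearly all actives have a fitted effect of over 50% in size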
In short: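 Seed 2500 lymphoblastoid cells/well; incubate 5 hr, 37 C; add compounds; incubate 24 hr, 37 C; add CellTiter-Glo, 30 min RT; read luminescence. AC50 from Hill fit.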

[14] = target: Cytochrome P450 2C19 (Homo sapiens) (UniProt P33261); assay: qHTS Assay for Inhibitors and Substrates of Cytochrome P450 2C19 (AID 899); conditions: recombinant CYP2C19, luciferin-H EGE luminescence; further: potency means the concentration at half of the fitted maximal effect; nearly all actives have a fitted effect of over 60% in size
Sequence of Cytochrome P450 2C19 (Homo sapiens) (P33261 whole entry, looked up): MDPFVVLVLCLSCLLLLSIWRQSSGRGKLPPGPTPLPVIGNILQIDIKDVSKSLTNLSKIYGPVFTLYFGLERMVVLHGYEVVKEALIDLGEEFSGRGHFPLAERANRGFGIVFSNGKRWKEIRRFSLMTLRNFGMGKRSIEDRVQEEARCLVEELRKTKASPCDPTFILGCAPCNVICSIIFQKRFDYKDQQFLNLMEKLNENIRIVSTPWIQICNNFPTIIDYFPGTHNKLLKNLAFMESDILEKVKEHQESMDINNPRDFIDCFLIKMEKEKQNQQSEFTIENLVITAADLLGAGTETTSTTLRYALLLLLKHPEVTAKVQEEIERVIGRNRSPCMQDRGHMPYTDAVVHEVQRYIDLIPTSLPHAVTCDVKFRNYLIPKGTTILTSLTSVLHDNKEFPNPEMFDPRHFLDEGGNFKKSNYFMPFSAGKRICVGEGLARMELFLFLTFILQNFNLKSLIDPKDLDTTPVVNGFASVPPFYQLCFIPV
In short: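 Reactions contain 5nM enzyme, 10uM Luciferin-H EGE (KM) and 50mM KPO4; compound preincubates 10 min at 37C, NADPH regeneration starts turnover for 60 min. Luminescence after detection reagent gives activity.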

Measured: Potency

C[C@@H]1C[C@H]2[C@@H]3CCC4=CC(=O)C=C[C@]4(C)[C@@]3(F)[C@@H](O)C[C@]2(C)[C@@]1(O)C(=O)CO
not listed: [14]
inactive: all other assays above

CN1CCN2c3ncccc3Cc3ccccc3C2C1 (stereo not given)
active: [14] 0.0501 µM

CN(C)CCN(Cc1ccc(Cl)cc1)c1ccccn1
active: [14] 6.31 µM
